Source: ChEMBL document CHEMBL1201862, “PubChem BioAssay data set” (2004)
In all, about 55,000 sequences went through this assay and about 4,100 (7.5%) were called active. Rule as the data show it: active = GI50 up to about 1.1 µM and inactive = higher. Not all results are given here. Results with a measured potency or affinity are listed apart.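 Method: 48-hour compound exposure of cells in 96-well plates, five concentrations, linear interpolation of endpoints. GI50 is the concentration that inhibits growth by half.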

Each substance was assayed on SF-539 (assay: NCI tumour cell line growth inhibition, 48 h).
With “[Bis(aminomethyl)tetramethylenesilane]dichloropaltinum(II), CHEMBL2146205” the GI50 was 20.5 µM.
“[Bis(aminomethyl)diethylsilane]tetrachloroplatinum(IV), CHEMBL2146203” was tested, and the GI50 was 2.49 µM.
“[Bis(aminomethyl)pentamethylenesilane]tetrachloropaltinum(IV), CHEMBL2146204” gave a GI50 of 0.558 µM.
Substance “[Bis(aminomethyl)tetramethylenesilane]tetrachloropaltinum(IV), CHEMBL2146189” has a GI50 of 2.18 µM.
“[Bis(aminomethyl)dimethylsilane]dichloroplatinum (II), CHEMBL2146201” showed a GI50 of 23.4 µM.
For “cis-Bis[[(trimethylsilyl)methyl]amino]tetrachloroplatinum(IV), CHEMBL2146191”, the GI50 was 4.24 µM.
With “[Bis(aminomethyl)dimethylsilane]tetrachloroplatinum(IV), CHEMBL2146190” the GI50 was 4.99 µM.
“[Bis(aminomethyl)pentamethylenesilane]dichloropaltinum(II), CHEMBL2146202” was tested, and the GI50 was 1.48 µM.
Work on “mu-(1,7-nanodiamine-N,N')bis-(cis-aminedichloroplatimum (II)), CHEMBL2146215” yielded a GI50 of 27.4 µM.
In the case of CISPLATIN, CHEMBL11359, the GI50 was 1.66 µM.
Work on “[Bis(aminomethyl)ethylmethylsilane]tetrachloroplatinum(IV), CHEMBL2146192” yielded a GI50 of 3.05 µM.
